Results on seven compounds are retold here after PubChem BioAssay.

The source made the active and inactive calls. How the calls were made is not given here.

Sequence of Pantothenate synthetase (Mycobacterium tuberculosis (strain ATCC 25618 / H37Rv)) (P9WIL5 whole entry, looked up): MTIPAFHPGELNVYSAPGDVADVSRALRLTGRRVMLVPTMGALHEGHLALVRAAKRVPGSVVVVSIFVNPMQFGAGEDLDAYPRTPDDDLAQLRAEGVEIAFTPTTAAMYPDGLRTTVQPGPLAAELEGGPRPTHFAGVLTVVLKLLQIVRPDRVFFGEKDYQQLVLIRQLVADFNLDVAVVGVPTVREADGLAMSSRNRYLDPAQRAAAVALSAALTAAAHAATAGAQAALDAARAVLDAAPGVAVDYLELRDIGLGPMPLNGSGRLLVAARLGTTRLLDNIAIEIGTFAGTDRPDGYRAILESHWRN

The experiment has as its target Pantothenate synthetase (Mycobacterium tuberculosis (strain ATCC 25618 / H37Rv)) (UniProt P9WIL5). Description: Coupled enzyme confirmation of inhibitors against recombinant Mtb PanC (AID 375).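 Further: 0% = full reaction with vehicle and 100% = no enzyme background.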 The conditions noted are these: coupled enzyme assay; at 10 µM, hits give high values.
On to `O=C(C1CCN(S(=O)(=O)Cc2ccccc2)CC1)N1CCN(c2ncccn2)CC1`, for which the inhibition is 0% (inactive).

Take `CC1CCN(c2oc(-c3cccc4ccccc34)nc2C#N)CC1`: the inhibition was 0% (inactive).

Turning to `CN(CC(=O)N1CCN(c2ccc(F)cc2)CC1)S(=O)(=O)c1ccc(F)cc1`, the inhibition was 0% (inactive).

For the compound `CCOC(=O)c1cnn(-c2cc(C)nc3c(-c4ccccc4)c(C)nn23)c1N`, the inhibition is 6% (inactive).

Consider `Cc1c(NC(=O)C2CCCCN2S(=O)(=O)c2ccc(Cl)cc2)c(=O)n(-c2ccccc2)n1C` (configuration not stated), for which the inhibition was 0% (inactive).

With `C(#Cc1ccccc1)Cn1nnc2ccccc21`, the inhibition is 0% (inactive).

In the case of `O=C(NC1CC2CCC1C2)c1ccc(CN2CCOCC2)cc1` (configuration not stated), the inhibition was 5% (inactive).

As usually defined, the inhibition is the change of the read-out against control, counted positive when it falls.
